Over roughly 5,400 compounds, “IFI” has its median near 2; the highest 2% begin near 22. The entries come from a sample that favours the highest values as a whole.
Test: NOVARTIS: Inhibition Frequency Index (IFI) - the number of HTS assays where a compound showed > 50% inhibition/induction, expressed as a percentage of the number of assays in which the compound was tested.
Type: functional

Row | SMILES | IFI [%]
1 | NCCC(=O)N1CC(c2ccccc2)c2ccccc2C1CN1CCCCC1 (stereo not drawn) | 4.22
2 | CCOC(=O)c1c(-c2ccc3c(c2)OCO3)[nH]c2cccc(OC)c2c1=O | 0
3 | OC1(c2ccc3ccccc3c2)c2c(c3ccccc3c3ccccc23)C2=NCCN21 (stereo not drawn) | 3.25
4 | COc1cccc(N2C(=O)/C(=C/c3cccnc3)SC2=S)c1 | 0
5 | CCOC(=O)c1ccc2c(c1)[n+](CC)c(/C=C/N(C)c1ccccc1)n2CC | 7.41
6 | COc1cc2c(OC3OCC(OC)C(OC)C3O)c3c(c(-c4ccc5c(c4)OCO5)c2cc1OC)C(=O)OC3 (stereo not drawn) | 27.7
7 | COc1ccc2cc(CNCCc3cccc(Cl)c3)c(N3CCC(=O)N(CCN(C)C)CC3)nc2c1 | 9.73
8 | O=C(Nc1ccc2oc(-c3cccc4ccccc34)nc2c1)c1ccc([N+](=O)[O-])o1 | 7.14
9 | CS[C@H]1SC[C@H]2C(=O)N(C)[C@@H](C(C)C)C(=O)OC[C@@H](NC(=O)c3cnc4ccccc4n3)C(=O)N[C@@H](C)C(=O)N(C)[C@@H]1C(=O)N(C)[C@@H](C(C)C)C(=O)OC[C@@H](NC(=O)c1cnc3ccccc3n1)C(=O)N[C@@H](C)C(=O)N2C | 34.6
10 | C=CC1(C)CC23CC(C(OC(=O)c4ccccc4)c4ccnc5ccccc45)N2CCC13 (stereo not drawn) | 3.64
11 | N#Cc1c(-c2ccccc2)cc(N2CCN(Cc3ccc(Cl)cc3)CC2)n2c1nc1ccccc12 | 7.5
12 | CCOc1ccc(NC(=O)C2c3ccccc3C(=O)N(CC(C)C)C2c2cccs2)cc1 (stereo not drawn) | 6.25
13 | COc1cccc2cc(-c3nc(-c4ccccc4)cs3)c(=O)oc12 | 6.45
14 | O=C(CN(CCN1CCOCC1)S(=O)(=O)c1ccccn1)N1CCN(C(c2ccccc2)c2ccccc2)CC1 | 0
15 | COc1cc2nc(NCC3CCCO3)n3nc(-c4ccccc4)nc3c2cc1OC (stereo not drawn) | 2.27
16 | Cc1cc(/C=C2/SC(=S)N(CC(=O)O)C2=O)c(C)n1-c1ccccc1 | 0
17 | CC[n+]1c(/C=C/N(C)c2ccccc2)n(-c2ccccc2)c2ccc(-c3nc4ccccc4s3)cc21 | 29.2
18 | Cc1onc(-c2ccccc2)c1C(=O)N1CCC(CNc2c(-c3ccc(F)cc3)nc3ccccn23)CC1 | 5.56
19 | CCn1c2ccccc2[n+]2c(C)cc(C)nc12 | 7.14
20 | CCn1c(/C=C/N(C)c2ccccc2)[n+](CC)c2cc(Cl)ccc21 | 6.25
21 | CCN1/C(=C\C=C2/SC(=S)N(c3ccccc3)C2=O)C(C)(C)c2cc(-c3ccccc3)ccc21 | 25
22 | CCOC(=O)c1c(-c2ccc3c(c2)OCO3)[nH]c2cc(OC)ccc2c1=O | 0
23 | O=C(Nc1ccc(C2=NCCN2)cc1)c1ccc(-c2ccc(C(=O)Nc3ccc(C4=NCCN4)cc3)cc2)cc1 | 4.4
